# Test results published in PubChem BioAssay AID1508607 (The Scripps Research Institute Molecular Screening Center, 2020).
# The campaign covered roughly 2,300 compounds. About 20 (0.9%) were called active.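 How the source made its calls: active means mean percent activation across replicates above the counterscreen hit cutoff of 9.17%; inactive means the rest.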 The full list was thinned out, with actives kept by preference.
# Target: Glucose-dependent insulinotropic receptor (Homo sapiens) (UniProt Q8TDV5)
# Experiment: off-target GPR119 activation – cell-based, PathHunter beta-arrestin, luminescence, set 2, counter-screen for GPR151 activator project, confirmation (AID 1508607);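 further: 0% = median of sample wells and 100% = wells given EA reagent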
# Details: GPR119 PathHunter beta-arrestin cells, 90 min, at 11.2 µM, stronger effect = higher value
# Glucose-dependent insulinotropic receptor (Homo sapiens), sequence (Q8TDV5 whole entry, looked up): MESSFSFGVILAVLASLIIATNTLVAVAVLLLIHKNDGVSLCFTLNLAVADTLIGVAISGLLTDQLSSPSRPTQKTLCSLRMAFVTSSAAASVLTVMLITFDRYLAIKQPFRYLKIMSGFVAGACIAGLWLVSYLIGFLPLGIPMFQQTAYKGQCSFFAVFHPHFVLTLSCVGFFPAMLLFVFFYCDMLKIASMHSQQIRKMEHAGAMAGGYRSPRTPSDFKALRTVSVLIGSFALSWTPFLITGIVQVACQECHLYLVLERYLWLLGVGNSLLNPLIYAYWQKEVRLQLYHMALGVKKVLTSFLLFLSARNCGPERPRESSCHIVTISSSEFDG
row,SMILES,activation
1,Cc1ccc(/C=N/NC(=O)c2ccc(O)cc2O)cc1,-2.17% (inactive)
2,O=C1CCCN1CCCNc1nc(-c2cccc(Cl)c2)c2c(n1)-c1ccccc1OC2,-1.27% (inactive)
3,O=C1N[C@H](Cc2ccc(O)cc2)C(=O)N2CCN(Cc3cnn(-c4cccc(Cl)c4)c3)C[C@H]12,3.76% (inactive)
4,CCOc1ccccc1CNCc1c(C(=O)O)c(C)n(Cc2cccc(Cl)c2)c1C,-3.17% (inactive)
5,O=C(COc1ccc(Cl)cc1Cl)Nc1c2c(nn1-c1ccc(F)cc1)CSC2,3.41% (inactive)
6,CCSc1nnc(CSc2ncccn2)n1-c1ccccc1,-3.02% (inactive)
7,CN(C)c1ccc(/C=C(\C#N)C(N)=C(C#N)C#N)cc1,4.1% (inactive)
8,Cc1cc(Nc2ccc3c(c2)OCO3)nc(Nc2ccc(N3CCOCC3)cc2)n1,1.65% (inactive)
9,COc1cc2[nH]c(=O)n(CCC(=O)N3CCC(N4CCCCC4)CC3)c(=O)c2cc1OC,-2.11% (inactive)
10,COC(=O)C1=C(N)n2c(s/c(=C\c3ccc(Cl)cc3)c2=O)=C(C(=O)OC)C1c1ccc(Cl)cc1 (centres undefined),-5.44% (inactive)
11,Cn1ccnc1C(=O)C1CCCN(C(=O)CCc2nnc(-c3ccccc3)o2)C1 (centres undefined),2.54% (inactive)
12,CC1(C(=O)NCC2Cc3cccc(-c4ncccn4)c3O2)CC1 (centres undefined),1.78% (inactive)
13,COc1ccc(N2CCN(C(=O)c3ccc(SCc4ccccc4F)c([N+](=O)[O-])c3)CC2)cc1,0.52% (inactive)
14,Clc1nc(NCc2ccccc2)c2ncn(-c3ccccc3)c2n1,-3.84% (inactive)
15,COc1cc(/C=C/C(=O)c2ccc(F)cc2)cc(OC)c1OC,0.62% (inactive)
16,O=C(Nc1ccccc1C(F)(F)F)c1cnn2c(C(F)(F)F)cc(-c3ccco3)nc12,-0.72% (inactive)
17,COc1cc2nc(SCC(N)=O)n3nc(CCn4nc(C)cc4C)nc3c2cc1OC,1.45% (inactive)
18,COc1ccc(S(=O)(=O)CCC(=O)N2CCc3ccccc32)cc1,1.93% (inactive)
19,Cc1ccc(S(=O)(=O)N2CCN3C(=O)[C@H](Cc4ccc(Cl)cc4)NC(=O)[C@H]3C2)cc1,1.14% (inactive)
20,CC(=O)c1ccc(NCN2C(=O)C3CC=C(Cl)CC3C2=O)cc1 (centres undefined),2.21% (inactive)
21,CCn1c(=O)c2cc(C(=O)Nc3ccsc3C(=O)OC)sc2c2ccccc21,-1.75% (inactive)
22,Cc1cccc(Cn2c(=O)c3ccccc3n3nncc23)c1,3.36% (inactive)
23,COc1ccc(N(C(=O)C(C)Oc2ccccc2)C2C=CS(=O)(=O)C2)c(OC)c1 (centres undefined),-0.94% (inactive)
24,CC1CCC(=NNC(=O)c2ccccc2O)CC1 (centres undefined),-3.51% (inactive)
25,CCC(C)NC(=O)c1cc(=O)[nH]c2ccc(Br)cc12 (centres undefined),47.8% (active)

row,SMILES,activation
1,COCCCNC(=O)/C(=C\c1ccco1)NC(=O)c1ccc(C)cc1,-2.09% (inactive)
2,O=C(NCCO)C(=O)Nc1cccc(Cl)c1Cl,1.5% (inactive)
3,O=C(CCc1nnc2n(Cc3ccccc3)c(=O)c3ccccc3n12)NCCN1CCCC1,-0.83% (inactive)
4,COc1cccc(C(=O)Nc2ccc(-n3nncc3-c3ccc(OC)c(OC)c3)cc2)c1,5.22% (inactive)
5,CC1Oc2cccnc2N(Cc2cccc(C#N)c2)C1=O (centres undefined),0.9% (inactive)
6,CC(C)CC(NC(=O)C(C)NC(=O)CNC(=O)C(NC=O)C(C)C)C(=O)NC(C)C(=O)NC(C(=O)NC(C(=O)NC(C(=O)NC(Cc1c[nH]c2ccccc12)C(=O)NC(CC(C)C)C(=O)NC(Cc1c[nH]c2ccccc12)C(=O)NC(CC(C)C)C(=O)NC(Cc1c[nH]c2ccccc12)C(=O)NC(CC(C)C)C(=O)NC(Cc1c[nH]c2ccccc12)C(=O)NCCO)C(C)C)C(C)C)C(C)C (centres undefined),39.2% (active)
7,c1ccc(N2CCOCC2)c(Nc2nc3ccccc3n3cnnc23)c1,0.28% (inactive)
8,Cc1c(C(=O)NCCC2CCCN2C)sc2ncnc(NCc3ccco3)c12 (centres undefined),3.32% (inactive)
9,COC(=O)c1ccccc1NC(=O)c1cc2ccccc2oc1=O,2.29% (inactive)
10,Fc1ccc(-c2cnc3ccc(NCCCN4CCOCC4)nn23)cc1Cl,2.09% (inactive)
11,C=CCOc1ccc(/C=C2\NC(=S)N(c3ccc(OC)cc3)C2=O)cc1,1.06% (inactive)
12,N#CC1=C2SCN(Cc3ccccc3)CN2C(=O)CC1c1cccc(F)c1 (centres undefined),-1.21% (inactive)
13,O=C(CSc1ccc2nnc(-c3ccncc3)n2n1)Nc1ccc(C(F)(F)F)cc1,-0.42% (inactive)
14,O=C(O)c1cc([N+](=O)[O-])c(C(=O)O)cc1Oc1ccc(Cl)cc1,3.33% (inactive)
15,Cc1cc(Oc2nc3ccccn3c(=O)c2/C=C(\C#N)C(=O)N2CCCCC2)ccc1Cl,-22.9% (inactive)
16,CC1=NNC(=O)C1CCC(=O)N/N=C(\C)c1ccc(C)cc1 (centres undefined),-4.69% (inactive)
17,O=C(CN1C(=O)C(c2ccccc2)=NC12CCCC2)Nc1ccccc1,-0.92% (inactive)
18,CC(C)C1Nc2c(O)cc(Cl)c([N+](=O)[O-])c2C2C=CCC21 (centres undefined),10.3% (active)
19,CCOc1ccc(/C=C2\SC(=S)N(CC(=O)Nc3ccc(O)cc3)C2=O)cc1,-3.84% (inactive)
20,COC(=O)c1c(OCC2CCCCO2)cc(=O)n2c1CCN(Cc1ccsc1)CC2 (centres undefined),0.67% (inactive)
21,CC(=O)c1c(C)oc2c1c1c(c3ccccc32)OCN(C2CCCC2)C1,2.76% (inactive)
22,CCOC(=O)c1nnn(CC(=O)Nc2cccc(C)c2)c1C(=O)OCC,1.6% (inactive)
23,COc1ccc(O)c(C2=Nc3ccccc3N=C(c3ccc([N+](=O)[O-])cc3)C2)c1,-1.11% (inactive)
24,CC1CC(C)(C)NC(=S)N1CC(=O)N1CCN(Cc2ccc3c(c2)OCO3)CC1 (centres undefined),-1.14% (inactive)
25,CN1CCN(c2cc(-c3cn[nH]c3)ccc2NC(=O)Cc2cccc(Cl)c2)CC1,11.6% (active)

row,SMILES,activation
1,CSc1ccccc1N1C(=O)CC(Sc2ccccc2C(=O)O)C1=O (centres undefined),2.04% (inactive)
2,COc1ccc(C(=O)Nn2c(-c3ccc(F)cc3)nc3ccccc3c2=O)cc1Br,-2.33% (inactive)
3,Cc1nc2n(n1)C(c1ccc(Cl)cc1)C=C(c1ccc(Cl)cc1)N2 (centres undefined),-0.05% (inactive)
4,O=C(/C=C/c1ccccn1)NCCN1Cc2ccccc2OC(c2ccccc2)C1 (centres undefined),1.44% (inactive)
5,c1ccc(Oc2nc(NC3CC3)c3ncn(-c4ccsc4)c3n2)cc1,10.5% (active)
6,CCC1CN(CCNC(=O)c2ccc(C(C)=O)s2)Cc2cc(OC)ccc2O1 (centres undefined),2.67% (inactive)
7,COc1ccc(-n2ncc3c(Nc4cccc(F)c4)ncnc32)cc1,2.73% (inactive)
8,CCc1ccccc1NC(=O)Cn1nnc(C(=O)OC)c1C(=O)OC,3.17% (inactive)
9,COCCNC(=O)c1cccc(OC2CCN(Cc3cc4ccccc4o3)CC2)c1,0.69% (inactive)
10,COc1cc(/C=C2/C(=N)N3OC(C)=CC3=NC2=O)ccc1OCCOc1ccc(C)cc1,2.89% (inactive)
11,Nc1ncc(Br)cc1S(=O)(=O)Nc1cc(F)ccc1F,-0.83% (inactive)
12,CC(C)c1ccc(Cn2ccc3c4c(N)nc(NC5CC5)nc4ccc32)cc1,51.2% (active)
13,COc1ccc(/C(C)=N/NC(=O)C(C)Nc2ccc(Cl)cc2)cc1 (centres undefined),-2.32% (inactive)
14,CCn1cnc2sc(C(=O)Nc3ccc(Cl)c(Cl)c3)c(C)c2c1=O,0.88% (inactive)
15,O=C(c1cccc(S(=O)(=O)N2CCOCC2)c1)N1CCCc2ccccc21,-5.28% (inactive)
16,C=CCNC(=O)c1cccc(NS(=O)(=O)c2ccc(Cl)cc2)c1,4.37% (inactive)
17,CCCn1cc(SCC(=O)Nc2ccc(OC)cc2OC)c2ccccc21,4.73% (inactive)
18,CCOC(=O)N1CCN(C(=O)c2ccc3c(c2)NC(=O)C(CSCc2cc(C)ccc2C)N3)CC1 (centres undefined),2.54% (inactive)
19,Cc1[nH]c2ccc(OCc3ccccc3)cc2c1CCNC(=O)COc1ccc(F)cc1F,-2.17% (inactive)
20,CCOC(=O)c1cnc2c(OC)cccc2c1N1CCN(CC)CC1,-1.9% (inactive)
21,COC(=O)CN1C(=O)S/C(=C/c2ccco2)C1=O,3.06% (inactive)
22,COc1ccc(C[C@H](N)C(=O)N[C@@H]2[C@@H](CO)OC(n3cnc4c(N(C)C)ncnc43)[C@@H]2O)cc1 (some centres undefined),-4.23% (inactive)
23,CC(C)(C)NC(=S)Nc1cccc(F)c1,6.02% (inactive)
24,CCc1nnc2c3c4c(sc3nc(CC)n12)CCCC4,-1.48% (inactive)
25,Cc1ccc(-n2nc3c(c2NC(=O)C2(c4ccc(Cl)cc4)CCCC2)CSC3)cc1,3.08% (inactive)

row,SMILES,activation
1,COc1ccc(-n2ncc3c(Nc4cc(OC)ccc4OC)ncnc32)cc1,4.1% (inactive)
2,O=C(Nc1cc(Cl)ccc1Cl)c1ccccc1O,-0.02% (inactive)
3,OC(COc1ccc(CNCCc2cscn2)cc1)CN1CCc2ccccc2C1 (centres undefined),3.64% (inactive)
4,COC(=O)c1cn(-c2ccccc2)nc1-c1ccc(F)cc1,0.06% (inactive)
5,CC(C)(C)NC(=O)C1CCN(S(=O)(=O)c2ccc(Br)s2)CC1,3.94% (inactive)
6,COc1ccc(-c2noc(CCC(=O)Nc3ccc(C)c(C)c3)n2)cc1,1.95% (inactive)
7,CCCCOc1ccc(C(=O)Nc2c3c(nn2-c2cccc(Cl)c2)CSC3)cc1,5.97% (inactive)
8,Cc1csc(CNC(=O)CC2C(=O)NCCN2Cc2ccc(F)cc2Cl)n1 (centres undefined),3.99% (inactive)
9,Cc1cc2oc3c(c(=O)c2cc1C)C(c1ccc(O)cc1)N(CCCN1CCOCC1)C3=O (centres undefined),2.08% (inactive)
10,Cc1cc(/C=C2/C(=N)N3C=CSC3=NC2=O)c(C)n1-c1ccc(Cl)cc1,-1.56% (inactive)
11,COc1ccc(CNC(=O)C(NS(=O)(=O)c2ccc3c(c2)oc(=O)n3C)C(C)C)cc1 (centres undefined),-0.7% (inactive)
12,Cc1ccc(OC(C)c2nc(-c3ccc(OCC(N)=O)cc3)no2)cc1C (centres undefined),8.62% (inactive)
13,O=C(C1CCCN1S(=O)(=O)c1ccc(Cl)cc1)N1CCOCC1 (centres undefined),2.3% (inactive)
14,CC(=O)c1c(C)[nH]c(C(=O)N2CCN(c3ncccn3)CC2)c1C,-3.09% (inactive)
15,O=C(c1ccccc1)N1N=C(c2ccccc2)CC1(O)C(F)(F)C(F)(F)F (centres undefined),4.17% (inactive)
16,CCn1c(SC(C)C(=O)OC)nc2c(c1=O)SC(C)C2 (centres undefined),-0.05% (inactive)
17,CCOc1ccc(S(=O)(=O)N(CC(=O)NCCSc2ccccc2)c2ccccc2)cc1,-2.47% (inactive)
18,CCOC(=O)c1c(NC(=O)CSc2c[nH]c3ccccc23)sc2c1CCCCC2,4.28% (inactive)
19,CCC(CC)C(=O)Nc1nnc(SCC(=O)Nc2cc(C(F)(F)F)ccc2Cl)s1,1.93% (inactive)
20,O=C(NCCSCc1ccccc1)c1ccc[nH]c1=S,2.53% (inactive)
21,CCOc1cc(/C=C2/C(=N)N3OC(C)=CC3=NC2=O)ccc1OCc1ccc2c(c1)OCO2,2.7% (inactive)
22,O=C(NCCCN1CCOCC1)/C(=C/c1ccc(-c2cccc(C(F)(F)F)c2)o1)NC(=O)c1ccc(Cl)cc1,9.32% (active)
23,COc1cc(/C=N/NC(=O)CCCC(=O)N/N=C/c2ccc(O)c(OC)c2)ccc1O,-0.52% (inactive)
24,CC(=O)c1ccc(N2CCN(C(=O)c3cc4c(C)nc5ccccc5c4o3)CC2)cc1,0.66% (inactive)
